Records with an inconclusive call do not appear. A call without a number means that no potency is given here. The source made the active and inactive calls. Calls follow the shape of the dose curve; as a rule, active = well fitted curve in the direction sought with a large enough effect; inconclusive = small, poorly fitted or top-dose-only effect, or another doubt; inactive = no such curve, though single readings can be large; an effect the other way counts as inactive or inconclusive.
How the values were obtained:
[1] = biological target: Luciferin 4-monooxygenase (Photinus pyralis) (UniProt P08659); assay: Biochemical firefly luciferase enzyme assay for NPC (AID 624030);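 also: purified P. pyralis luciferase at 10 nM with luciferin and ATP substrate; nearly all actives have a fitted effect of over 70% in size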; details: purified P. pyralis luciferase, luminescence, 5 min; series mostly up to 58.6 µM
Chain of Luciferin 4-monooxygenase (Photinus pyralis) (P08659 whole entry, looked up): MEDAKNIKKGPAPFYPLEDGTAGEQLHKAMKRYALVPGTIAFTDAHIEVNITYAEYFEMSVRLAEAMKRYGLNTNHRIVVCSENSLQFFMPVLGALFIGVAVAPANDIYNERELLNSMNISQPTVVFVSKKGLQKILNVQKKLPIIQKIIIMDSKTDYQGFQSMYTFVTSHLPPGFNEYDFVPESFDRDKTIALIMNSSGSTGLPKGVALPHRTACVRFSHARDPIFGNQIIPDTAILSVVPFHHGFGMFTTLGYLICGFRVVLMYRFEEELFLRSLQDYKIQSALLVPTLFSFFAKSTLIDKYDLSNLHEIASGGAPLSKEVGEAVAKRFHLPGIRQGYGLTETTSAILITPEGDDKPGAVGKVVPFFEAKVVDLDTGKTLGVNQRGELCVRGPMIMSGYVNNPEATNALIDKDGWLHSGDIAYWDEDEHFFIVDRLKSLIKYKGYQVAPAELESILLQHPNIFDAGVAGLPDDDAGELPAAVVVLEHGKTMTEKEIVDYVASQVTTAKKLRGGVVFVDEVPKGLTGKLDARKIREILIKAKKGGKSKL
Procedure, shortened: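 Purified P. pyralis luciferase at 10 nM in 50 mM Tris Acetate (final), luminescence read within 5 minutes of enzyme addition to compounds. Activity normalised to PTC124 versus DMSO; concentration-response curves classed by r2, magnitude and activity.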

[2] = biological target: Voltage-gated inwardly rectifying potassium channel KCNH2 (Homo sapiens) (UniProt Q12809); assay: qHTS Assay for Small Molecule Inhibitors of the Human hERG Channel Activity (AID 588834); details: U2OS BacMam hERG, FluxOR thallium flux fluorescence; series mostly up to 46.1 µM;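 also: top concentration of the series differs between compounds; lower thallium flux fluorescence means stronger hERG block; nearly all actives have a fitted effect of over 50% in size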
Chain of Voltage-gated inwardly rectifying potassium channel KCNH2 (Homo sapiens) (Q12809 whole entry, looked up): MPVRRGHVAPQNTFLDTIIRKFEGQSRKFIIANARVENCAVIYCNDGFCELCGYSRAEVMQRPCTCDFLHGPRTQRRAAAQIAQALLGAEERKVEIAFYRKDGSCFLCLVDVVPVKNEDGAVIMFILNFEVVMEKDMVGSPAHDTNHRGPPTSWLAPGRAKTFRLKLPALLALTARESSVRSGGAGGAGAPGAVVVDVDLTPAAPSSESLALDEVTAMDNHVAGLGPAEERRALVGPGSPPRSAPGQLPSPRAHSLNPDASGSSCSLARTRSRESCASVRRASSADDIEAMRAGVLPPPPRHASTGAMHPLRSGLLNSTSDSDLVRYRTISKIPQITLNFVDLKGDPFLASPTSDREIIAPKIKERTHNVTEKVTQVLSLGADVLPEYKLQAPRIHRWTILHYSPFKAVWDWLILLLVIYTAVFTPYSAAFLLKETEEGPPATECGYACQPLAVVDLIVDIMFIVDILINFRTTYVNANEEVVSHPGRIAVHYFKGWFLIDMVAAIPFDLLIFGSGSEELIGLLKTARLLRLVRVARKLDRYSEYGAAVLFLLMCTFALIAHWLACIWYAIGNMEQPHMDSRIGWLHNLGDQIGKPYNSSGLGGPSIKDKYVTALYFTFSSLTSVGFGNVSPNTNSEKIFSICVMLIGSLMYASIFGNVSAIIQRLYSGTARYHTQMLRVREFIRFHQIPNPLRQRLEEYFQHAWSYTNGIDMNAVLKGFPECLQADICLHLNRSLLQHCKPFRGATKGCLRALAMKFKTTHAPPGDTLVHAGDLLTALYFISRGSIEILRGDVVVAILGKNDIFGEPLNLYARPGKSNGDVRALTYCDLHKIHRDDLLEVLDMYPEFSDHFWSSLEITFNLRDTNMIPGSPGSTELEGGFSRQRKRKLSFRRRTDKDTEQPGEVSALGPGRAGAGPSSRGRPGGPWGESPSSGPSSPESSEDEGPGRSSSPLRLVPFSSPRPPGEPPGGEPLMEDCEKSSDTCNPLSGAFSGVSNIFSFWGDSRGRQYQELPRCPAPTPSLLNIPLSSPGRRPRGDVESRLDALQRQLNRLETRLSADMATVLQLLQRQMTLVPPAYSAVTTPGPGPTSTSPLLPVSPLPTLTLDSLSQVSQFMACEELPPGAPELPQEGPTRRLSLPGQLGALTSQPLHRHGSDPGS
Procedure, shortened: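 Blockade is seen as reduced FluxOR thallium-flux fluorescence in U2OS cells expressing hERG from a BacMam construct, in Opti-MEM with 2% FCS. Concentration-response data fitted to the Hill equation for AC50.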

[3] = S16 Schwann cell viability assay (CellTiter-Glo assay) (AID 624031); details: S16 rat Schwann cells viability, 24 h; series mostly up to 57.5 µM;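 also: cellular ATP luminescence as a viability measure; nearly all actives have a fitted effect of over 70% in size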
Procedure, shortened: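 Luminescent ATP read-out (CellTiter-Glo) after 24 h compound exposure of native S16 rat Schwann cells at 37 °C. Signals were normalized between cell-free wells and DMSO-treated cells, set as 0% activity.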

[4] = S16 Schwann cell PMP22 intronic element firefly luciferase assay (AID 624032); details: S16 rat Schwann cells, PMP22 element FLuc, 24 h; series mostly up to 57.5 µM; also: nearly all actives have a fitted effect of over 30% in size; also: potency is read from the fitted curve at half-maximal effect
Procedure, shortened: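 Rat S16 Schwann cells stably carrying firefly luciferase driven by a PMP22 intronic element, in 10% FBS, treated 24 h at 37 C. ONE-Glo luminescence normalized to PTC124 control and DMSO (0%); curves classed by r2, magnitude and activity.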

| Structure (SMILES) | Potency [1] | Potency [2] | outcome [3] | Potency [4] |
| --- | --- | --- | --- | --- |
| O=C(O)Cc1ccc(CCNS(=O)(=O)c2ccc(Cl)cc2)cc1 | inactive | – | – | – |
| CC(C(=O)O)c1ccc2c(c1)Cc1cccnc1O2 (stereo unspecified) | inactive | inactive | inactive | inactive |
| NC(N)=NS(=O)(=O)c1ccc(N)cc1 | inactive | – | – | – |
| Nc1ncnc(Nc2ccccc2)n1 | inactive | inactive | – | inactive |
| CCOc1ccc(C(=O)OCCN(CC)CC)cc1 | inactive | – | inactive | – |
| COc1ccccc1Oc1c(NS(=O)(=O)c2ccc(C(C)(C)C)cc2)nc(-c2ncccn2)nc1OCCO | inactive | inactive | – | inactive |
| CC(C)C[C@@H](N)C(=O)O | inactive | inactive | inactive | inactive |
| COc1ccccc1OC(=O)Oc1ccccc1OC | inactive | inactive | inactive | inactive |
| NS(=O)(=O)c1cc(-c2nn[nH]n2)c(NCc2cccs2)cc1Cl | – | inactive | inactive | inactive |
| Cn1c([N+](=O)[O-])cnc1COC(N)=O | inactive | inactive | – | inactive |
| CN/C(=C\[N+](=O)[O-])NCCSCc1csc(CN(C)C)n1 | inactive | inactive | – | inactive |
| O=C(O)c1cc(=O)c2ccccc2o1 | inactive | inactive | – | inactive |
| O=S1(=O)OC(c2ccc(O)cc2)(c2ccc(O)cc2)c2ccccc21 | – | inactive | inactive | 10.2 µM (active) |
| COc1cc(O)cc(O)c1 | inactive | – | – | – |
| CCCCCCCCCCCCCCCCC(C(=O)O)C(O)(CC(=O)O)C(=O)O (stereo unspecified) | – | inactive | inactive | inactive |
| COc1ccc(C(=O)NCc2ccc(OCCN(C)C)cc2)cc1OC | inactive | – | – | – |
| CC(=O)SC[C@@H](Cc1ccccc1)C(=O)NCC(=O)OCc1ccccc1 | inactive | inactive | inactive | inactive |

Reference: PubChem BioAssay (NCATS)
